# Shown are actives, neighbours in structure and some others; about 8.2% of the full set was active somewhere.
# MCF10A rereplic: induces DNA re-replication in MCF 10a normal breast cells | 350,000 compounds, 2.9% hits | Potency, µM (top dose mostly 46.1 µM), for inactives: top-dose activity, positive = re-replication, most hits filed as activators | MCF 10A DNA re-replication, Hoechst nuclear intensity, 48 h; note: % of control where 0% means no effect; nearly all actives have a fitted effect of over 50% in size
# KB-V1 cytotox: KB-V1 MDR subline cytotoxicity; 400,000 compounds, 3.4% hits; AID 1347076; KB-V1 MDR cells viability, CellTiter-Glo, 72 h; Potency, µM (top dose mostly 46.1 µM), most hits filed as cytotoxic; note: % is set by controls: 0 for no effect and ±100 for the full control effect; nearly all actives have a fitted effect of over 60% in size
#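 Cytotoxicity toward P-gp-expressing KB-V1 cells was determined as loss of CellTiter-Glo luminescence after 72 h at 37 degrees C. Compounds were tested in quantitative HTS format across a concentration range, with curves fitted to normalized data.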
# ELG1 DNA repair: blocks ELG1-dependent DNA repair in HEK293T cells; HEK293T ELG1-luciferase reporter, luminescence, 16 h; DNA damage induced by 5-fluorouridine; Potency, µM (top dose mostly 46.1 µM), inactives show top-dose activity change, negative = inhibition, actives largely listed as inhibitors; 330,000 compounds, 2.3% hits; note: % is set by controls: 0 for no effect and ±100 for the full control effect; nearly all actives have a fitted effect of over 55% in size
#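 Step one: seed 2,000 cells per well. Step two: pin-transfer compound or DMSO alongside 5-fluorouridine. Step three: incubate 16 hr, 37 °C, 5% CO2. Step four: add ONE-Glo, wait 30 min, read luminescence.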
# SW480 rerep: inducers of DNA re-replication in SW480 colon cancer cells | SW480 DNA re-replication, Hoechst DNA content imaging, 48 h | Potency, µM (series often up to 46.1 µM), for the others: at the top dose re-replication activation, most hits filed as activators | 340,000 compounds, 1.8% hits; note: % of control where 0% means no effect; nearly all actives have a fitted effect of over 55% in size
#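 Image-based read-out: total Hoechst fluorescence of nuclei (405 nm excitation, 500-530 nm emission), with hits raising the fraction of high-intensity nuclei. SW480 colon cells incubated 48 hr with compounds at 37 C.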
# KB-3-1 tox: kills parental KB-3-1 adenocarcinoma cells; 400,000 compounds, 1.4% hits; Potency, µM (highest dose often 46.1 µM), hits mostly cytotoxic; KB-3-1 viability, CellTiter-Glo ATP luminescence, 72 h; note: % is set by controls: 0 for no effect and ±100 for the full control effect; nearly all actives have a fitted effect of over 60% in size
#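 72 h, 37 °C compound treatment of KB-3-1 parental cells; CellTiter-Glo added, 10 min, luminescence read. Data corrected against DMSO-only plates and normalized before curve fitting.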
# * = called active by the depositor; i = inactive; ? = inconclusive; . = not tested or not shown; ! = a repeat was not active; [ ] = dose if it differs, or a comment. Calls come from the whole dose curve; as a rule, active = well fitted curve in the direction sought with a large enough effect; inconclusive = small, poorly fitted or top-dose-only effect, or another doubt; inactive = no such curve, though single readings can be large; an effect the other way counts as inactive or inconclusive. Potency is the fitted concentration of half-maximal effect.
SMILES,MCF10A rereplic,KB-V1 cytotox,ELG1 DNA repair,SW480 rerep,KB-3-1 tox
O=C(Cc1cccs1)Nc1nnc(Cc2ccccc2)s1,15%,?,10%,-3%,i
OCc1cc(Br)ccc1OCc1nc2ccccc2s1,1%,5.2µM*,?,-9%,i
COCCNC(=S)NN=C1CCCCCC1,8.2µM*,i,-3%,?,i
CCOC(=O)N1CCC(NC(=O)c2cc3c(-c4ccccc4F)nn(C)c3s2)CC1,?,i,13µM*,4%,?
Cc1[nH]c2ccccc2c1C(=O)COC(=O)c1c(-c2c(F)cccc2Cl)noc1C,?,16µM*,?,10%,?
Cc1nc(-c2ccc(C)c(N3CCN(C(=O)Nc4ccc(Br)cc4)CC3)c2)no1,.,i,.,.,i
COc1cc(NC(=O)NCC2CCN(Cc3ccccc3C)CC2)cc(OC)c1OC,-12%,i,-6%,-3%,i
COC(=O)[C@@]12C[C@@H](CC(=O)NCC3CCCCC3)C(=O)N(Cc3cccc4ccccc34)C1=CCC(C)(C)C2,.,21µM*,.,.,?
Cc1ccc(C(O)c2ncc(-c3ccc(F)cc3)[nH]2)c(C)c1 (stereo unspecified),.,i,.,.,i
C[C@@H](CSc1ccccc1)CN1CC[C@H](C(C)(C)C)CCC1=O,?,18µM*!,26%,-6%,?
O=[N+]([O-])c1ccc2[nH]c3c(c2c1)CCCC3,3%,?,?,2%,i
COC(=O)C1=C(C(=O)OC)C(C(=O)OC)N2C=CC=CC2=C1C(=O)OC (stereo unspecified),.,i,.,.,i
CCC(=O)N[C@H]1C=C[C@H](CC(=O)OC)O[C@@H]1CO,.,i,.,.,i
CCOC(=O)c1cn2nc(-c3ccc(OC)cc3)cc2nc1C1CCN(C(=O)OC(C)(C)C)CC1,?,6.5µM*,-10%,21%,i
COc1cc(-n2c(C)nc3ncn(-c4ccccc4)c3c2=O)cc(OC)c1OC,.,i,.,.,i
O=C(Nc1ccc(OC(F)(F)F)cc1)c1ccc(S(=O)(=O)N2CCOCC2)o1,16%,i,-17%,?,i
COc1cccc(NC(=O)C2CCN(C(=O)[C@@H]3Cc4ccccc4CN3)CC2)c1,-4%,i,29%,11%,i
CC1CCCC(NCC(O)COC(c2ccc(F)cc2)c2ccc(F)cc2)C1C (stereo unspecified),?,18µM*,-24%,0%,?
Cc1noc(C)c1C(=O)OC(C)C(=O)NC(C)c1ccc(Cl)cc1Cl (stereo unspecified),-1%,i,?,-13%,i
CC1OC(C2CCCCC2)Cc2[nH]c(=S)[nH]c(=O)c21 (stereo unspecified),.,?,.,.,i
CC(NC(=O)CN1CCN(C(=O)c2cccs2)CC1)c1ccc(F)cc1F (stereo unspecified),-12%,i,1%,3%,i
CSc1nc(N(CCO)CCO)c2sc3nc(-c4ccco4)c4c(c3c2n1)CCC4,15µM*,i,?,?,i
COCCn1c(=NC(=O)c2ccc(S(=O)(=O)N3CCc4ccccc4C3)cc2)sc2cc(S(N)(=O)=O)ccc21,-2%,i,3%,-4%,i
CCc1nc2c(OCc3ccc4c(c3)OCO4)cccn2c1N(C=O)Cc1ccccc1,.,i,.,.,i
COc1cccc(CN(C(=O)Cc2c[nH]c3ccccc23)C(C(=O)NC2CCCCC2)c2ccc(C)o2)c1 (stereo unspecified),6%,21µM*,18µM*,?,?
SMILES,MCF10A rereplic,KB-V1 cytotox,ELG1 DNA repair,SW480 rerep,KB-3-1 tox
Cc1ccn2c(=O)cc(COc3ccc(NC(=O)COc4ccccc4)cc3)nc2c1,.,i,.,.,i
CCn1cnc2cc(NCc3cccs3)ccc21,-3%,i,?,-3%,i
O=C(c1ccncc1)N(c1ccc2oc3c(c2c1)CCCC3)S(=O)(=O)c1cccc([N+](=O)[O-])c1,?,i,2%,0%,i
COc1cccc(C2C3=C(N=c4s/c(=C\c5cccc(O)c5)c(=O)n42)c2ccccc2CC3)c1OC (stereo unspecified),9%,16µM*,?,?,?
COc1ccc(-c2csc(N(CC3CCCO3)C(=O)c3ccccc3)n2)cc1 (stereo unspecified),2%,i,8.2µM*,-1%,i
COCCCNc1c2c3c(cccc3[nH]c1=O)C(=O)c1ccccc1-2,15µM*,2.1µM*,12µM*,18µM*,5.8µM*
Cc1ccc(C)c(OCc2cc(C(=O)N3CCOCC3)no2)c1,18µM*,i,?,28%,i
S=c1[nH]nc(-c2ccc3ccccc3n2)n1-c1cc(Cl)cc(Cl)c1,20%,16µM*,-2%,-1%,i
CS(=O)(=O)N(CC(=O)NCCSC1CCCCC1)c1ccccc1,-21%,?,-2%,1%,i
CSc1ccc(OC2CCN(Cc3ccccc3)CC2)cc1,?,16µM*,-27%,?,i
Cc1sc(-c2cc3c([nH]c2=O)CC(c2ccccc2)CC3=O)nc1-c1ccc(Cl)cc1 (stereo unspecified),.,0.82µM*,.,.,1µM*
O=C(N/N=C/c1coc2ccc(Cl)cc2c1=O)c1ccncc1,9%,i,16µM*,0%,i
COc1ccc(CN(C2CCCCC2C)S(=O)(=O)c2ccc(S(=O)(=O)N(C)C)cc2)cc1OC (stereo unspecified),?,6.5µM*,?,29%,i
CCN(CC)C(=O)c1oc2ccc(S(=O)(=O)N3CCCCCC3)cc2c1C,30%,13µM*,-27%,3%,i
COc1ccc(N2CCn3c2nc2c3c(=O)n(CCCc3ccccc3)c(=O)n2C)c(OC)c1,10%,9.2µM*,21µM*,0%,?
Cn1cc(/C=C/c2cc[n+](C)cc2)c2cc(F)ccc21,?,i,?,?,i
Cn1c(C(=O)NCc2ccc(F)cc2)cc2c(=O)n(C)c3ccccc3c21,.,i,.,.,i
CCCN(CCC)c1nc(-c2ccccc2F)nc2ccccc12,.,i,.,.,i
CC(C)c1cc(=O)n2c(nc3ccccc32)[nH]1,7%,i,-3%,-2%,i
N#C/C(=C\c1cccs1)C(=O)c1ccccc1Cl,5.8µM*,i,?,?,i
CC(=O)c1c(C)[nH]c(C(=O)OCCOc2ccccc2)c1C,-1%,6.5µM*,?,-3%,?
Cc1ccc2nc(SCC(=O)NC3CCCc4ccccc43)[nH]c2c1 (stereo unspecified),15µM*,15µM*,?,?,?

# Screening results: PubChem, National Center for Advancing Translational Sciences (NCATS)
